Reference: PubChem BioAssay AID1619 (SRMLSC, 2009)
In all, about 220,000 compounds went through this assay and about 830 (0.38%) were called active.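 How the source made its calls: active means compound inhibiting the enzyme by more than half at any dose during confirmatory dose-response retesting; inconclusive means strong single-dose inhibitors picked by rank but not retested; inactive means the rest.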 The list is a sample of the results. Results with a measured potency or affinity are listed apart. Residues, ends and D or L forms follow the SMILES beside them. *: point of attachment. Bz = O=C(c1ccccc1)*

target: Leucine aminopeptidase (Plasmodium falciparum (isolate 3D7)) (UniProt Q8IL11); assay: P. falciparum M17LAP inhibitors, primary screen, biochemical, fluorogenic H-Leu-NHMec substrate, 1536-well (AID 1619); conditions: recombinant M17LAP, H-Leu-NHMec fluorogenic kinetic assay; at 30 µM; hits give high values;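 further: plate controls were full reaction with DMSO carrier for no effect and no enzyme background for full effect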
Sequence (Q8IL11 whole entry, looked up): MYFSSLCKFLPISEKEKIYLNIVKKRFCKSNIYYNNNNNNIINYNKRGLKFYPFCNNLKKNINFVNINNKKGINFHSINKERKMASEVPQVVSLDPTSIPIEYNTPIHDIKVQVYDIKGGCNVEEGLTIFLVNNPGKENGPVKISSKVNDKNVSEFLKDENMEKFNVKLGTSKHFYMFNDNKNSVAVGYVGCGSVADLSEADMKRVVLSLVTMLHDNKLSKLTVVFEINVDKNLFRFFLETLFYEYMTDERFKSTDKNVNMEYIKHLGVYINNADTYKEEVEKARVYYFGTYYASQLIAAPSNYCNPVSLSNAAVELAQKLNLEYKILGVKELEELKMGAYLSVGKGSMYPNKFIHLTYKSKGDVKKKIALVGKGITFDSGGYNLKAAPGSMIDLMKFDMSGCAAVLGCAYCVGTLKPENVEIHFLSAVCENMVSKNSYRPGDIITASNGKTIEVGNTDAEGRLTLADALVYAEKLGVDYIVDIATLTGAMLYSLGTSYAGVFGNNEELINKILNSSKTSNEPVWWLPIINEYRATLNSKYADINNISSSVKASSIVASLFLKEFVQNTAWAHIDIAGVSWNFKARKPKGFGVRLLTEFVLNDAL

inhibition, inactive:
COc1ccc(Nc2nc(C(=O)N3CCc4cc(OC)c(OC)cc4C3)cs2)cc1 -3.32%
COc1ccc(NC(=O)COC(=O)c2ccco2)c([N+](=O)[O-])c1 -7.81%
CN(Cc1cnccn1)C(=O)CC1C(=O)NCCN1Cc1c(F)cccc1Cl (configuration not stated) 4.09%
CCc1ccc(C(=O)NC(C(=O)O)C(C)C)cc1 (configuration not stated) 56.2%
CCCCc1ccc(NC(=O)C(C)CC)cc1 (configuration not stated) 4.63%
CCc1ccc(NC(=O)N[C@H](C(=O)O)C(C)CC)cc1 (some centres not stated) -1.8%
CCCCc1ccc(NC(=O)N[C@@H](C)C(=O)O)cc1 -2.39%
CCCCc1ccc(NC(=O)N[C@@H](CC(C)C)C(=O)O)cc1 -4.28%
CCCCCOc1ccc(C(=O)NC(C(=O)O)C(C)C)cc1 (configuration not stated) 46.7%
CC(C)(C)NC(=O)CN(Cc1ccc(F)cc1)C(=O)Cn1nnc(-c2ccc(F)cc2)n1 2.63%
Cc1cccc(OCCCOc2cccc3cccnc23)c1C -0.78%
C[C@@H](C(=O)N1CCN(C(=O)OC(C)(C)C)CC1)n1cc(CCC(=O)O)nn1 3.71%
Cc1ccc(SCCn2nc(C(=O)O)c3ccccc3c2=O)cc1 11.2%
Cc1cccc(NS(=O)(=O)c2ccc3c(c2)NC(=O)CC(=O)N3)c1 0.82%
O=C(Nc1sc2c(c1C(=O)O)CCCCC2)c1ccccc1 54.2%
COc1ccc(NC(=O)c2c(NC(=O)CCC(=O)O)sc3c2CCCCC3)cc1 46%
CCOc1ccccc1NC(=O)c1c(NC(=O)CCC(=O)O)sc2c1CCCCC2 3.19%
Cc1ccccc1C(=O)Nc1sc2c(c1C(=O)O)CCC2 25.7%
CCOC(=O)c1ccc(NC(=O)c2c(NC(=O)CCC(=O)O)sc3c2CCCCC3)cc1 4.02%
COc1ccccc1NC(=O)c1c(NC(=O)CCC(=O)O)sc2c1CCCCC2 12%
O=C(NCCC(c1ccccc1)c1ccccc1)c1cnccn1 -1.23%
COc1ccc(C)cc1NC(=O)C(OC(=O)CNC(=O)c1ccc(Br)cc1)c1ccccc1 (configuration not stated) -14.5%
CN(C)S(=O)(=O)c1ccc(NC(=O)Cn2ccsc2=N)cc1 0.8%
c1ccc(-c2nc(NCC3CCCO3)c3oc4ccccc4c3n2)cc1 (configuration not stated) -4.77%
Cc1noc(C)c1COc1ccc(C(=O)OCC(=O)Nc2ccc3c(c2)OCO3)cc1 4.59%
COc1ccc2[nH]c(C)c(CCNC(=S)Nc3ccc(F)cc3)c2c1 -5.1%
O=C(Cn1cc2c(n1)CCCC2)N1CCc2ccccc21 3.11%
COc1ccccc1N1CC(C)C(=O)NC1=S (configuration not stated) 8%
Cc1onc(-c2ccccc2)c1C(=O)NC(=S)NNC(=O)c1ccc(O)cc1 14.3%
Cc1ccccc1C(=O)NCC(=O)NNC(=S)NC(=O)c1ccccc1C 63.2%
Cc1ccccc1C(=O)NC(=S)NCC(=O)c1ccccc1 0.75%
Cc1ccccc1C(=O)NNC(=S)NC(=O)c1ccc(Cl)cc1Cl 90.7%
Cc1ccccc1C(=O)NNC(=S)NC(=O)c1cccnc1 80.7%
Cc1onc(-c2ccccc2)c1C(=O)NNC(=S)NC(=O)c1ccc(Br)cc1 44.1%
Cc1ccc(NC(=O)CN(c2ccccc2)S(=O)(=O)N(C)C)cc1 -5.3%
CCOC(=O)c1cnc2c(C(F)(F)F)cccc2c1N1CCOCC1 6.02%
C/C(CC(=O)N(C(C)C)C(C)C)=N\NC(=O)COc1ccc(Cl)cc1Cl 7.13%
Cc1ccc(C(=O)Nc2ccc3cn[nH]c3c2)cc1S(=O)(=O)N1CCCCC1 4.67%
CCOC(=O)NC(=O)CSc1nnnn1-c1ccccc1 0.74%
OCC(O)C1OC(Nc2ccc(Cl)cc2)C(O)C1O (configuration not stated) 2.43%
Cc1nn(S(=O)(=O)c2cccc([N+](=O)[O-])c2)c(C)c1Br 10.8%
Cc1ccc(NC(=O)COC(=O)Cn2c(C)csc2=O)cc1C 4.89%
Nc1n[nH]c(C2CC2)c1N=Nc1ccc(Cl)cc1 18.4%
Nc1n[nH]c(N)c1N=Nc1ccc(Cl)cc1Cl 47.6%
Nc1nn(-c2ccccc2)c(N)c1N=Nc1ccccc1 -19.2%
Nc1nn(-c2ccccc2)c(N)c1N=Nc1cccc(F)c1 -3.61%
COc1ccc(N=Nc2c(N)n[nH]c2N)cc1 9.88%
Cc1[nH]nc(N)c1N=Nc1ccc(Br)cc1 -1.99%
Nc1n[nH]c(N)c1N=Nc1ccc2c(c1)OCO2 -3.08%
COC(=O)c1ccccc1N=Nc1c(N)n[nH]c1N 12.4%
Cc1ccc(S(=O)(=O)N2CCOCC2)cc1NC(=O)CN1CCN(c2ccc(O)cc2)CC1 -10.2%
Cc1nn(Cc2c(Cl)cccc2Cl)c(C)c1NC(=O)CCCn1nc(C)c([N+](=O)[O-])c1C -7.34%
CCOc1ccc(NC(=S)NN2C(C)CCCC2C)cc1 (configuration not stated) -3.03%
C[C@@H]1NC(=O)c2cc([N+](=O)[O-])cc(I)c2OCC[C@@H](C(N)=O)NC(=O)[C@H](CCCCN)NC1=O 21.6%
CCCCC(=O)NC(=S)Nc1cccc(NC(=O)c2ccccc2)c1 2.99%
O=C(NCc1ccc2c(c1)OCO2)C1CCC(CNc2c(N3CCCC3)c(=O)c2=O)CC1 (configuration not stated) 9.79%
Cc1noc(C)c1CSCc1ccc(Cl)cc1 2.99%
COc1ccc(-c2nc(=S)n3ccsc3n2)cc1OC -2.9%
O=C(NCc1ccccc1)N1CCN(c2ccc(F)cc2)CC1 13.1%
O=C(c1ccc(S(=O)(=O)N2CCOCC2)cc1)N1CCOCC1 -9.29%
Cc1cc(C)cc(-n2c(SCC(=O)NCc3ccc4c(c3)OCO4)nc3ccccc3c2=O)c1 19.8%
Cc1cc(C)nc(NS(=O)(=O)c2ccc(Br)cc2)n1 15.3%
O=C1CCCC/C1=C/Nc1ccc(S(=O)(=O)Nc2ncccn2)cc1 6.19%
C=CCOC(=O)c1c(C)nc2cc3c(cc2c1C)OCO3 9.48%
Cc1ccc(C(=O)CC(C(=O)O)n2cnc([N+](=O)[O-])n2)cc1 (configuration not stated) 11.1%
O=C(NCc1ccco1)C(=O)c1cn(CC(=O)N2CCCCC2)c2ccccc12 8.43%
O=C(NCc1cccs1)C(=O)c1cn(CC(=O)N2CCCC2)c2ccccc12 24.7%
O=C(c1ccco1)c1cn(CC(=O)N2CCCCC2)c2ccccc12 33.5%
CCN(CC)C(=O)Cn1cc(C(=O)C(=O)NCc2ccco2)c2ccccc21 25.3%
Cc1ccc(N=C(NO)c2nonc2N)c(C)c1 14.3%
O=C(Cn1c(=O)oc2ccccc21)NCCc1ccccc1Cl 1.7%
NC(=S)c1ncc(C(F)(F)F)cc1Cl -12.7%
CC(C)NC(=O)c1cnc(Sc2ncc(C(F)(F)F)cc2Cl)n1C 6.92%
O=C(c1cc[n+]([O-])cc1)N1CCc2c([nH]c3ccccc23)C1c1ccccc1Cl (configuration not stated) 15.1%
O=C(c1nc(-c2ccccc2)n(-c2ccccc2)n1)N1CCN(S(=O)(=O)c2ccccc2)CC1 -12.4%
CCOc1ccc(C(=O)NCC(=O)OCc2cc(C(C)=O)ccc2OC)cc1 3.31%
CCC(C)C(NC(=O)c1ccccc1NC(=O)c1ccco1)C(=O)NNC(=O)c1ccncc1 (configuration not stated) 3.96%
Cc1cc(C)cc(Nc2cnn(C34CC5CC(CC(CC(=O)O)(C5)C3)C4)c(=O)c2Cl)c1 45.8%
Cc1cccc(Nc2cnn(C34CC5CC(CC(CC(=O)O)(C5)C3)C4)c(=O)c2Cl)c1 39.2%
CC(=O)c1ccc(Nc2cnn(C34CC5CC(CC(CC(=O)O)(C5)C3)C4)c(=O)c2Cl)cc1 46.4%
CCc1ccc(Nc2cnn(C34CC5CC(CC(CC(=O)O)(C5)C3)C4)c(=O)c2Cl)cc1 53.3%
O=C(O)C12C[C@H]3C[C@@H](C1)CC(n1ncc(N4CCN(c5ccccc5)CC4)c(Cl)c1=O)(C3)C2 36.9%
O=C(O)C12CC3CC(C1)CC(n1ncc(N4CCN(c5ccccc5)CC4)c(Cl)c1=O)(C3)C2 61.6%
CCOC(=O)c1csc(NC(=O)CSc2nnnn2-c2ccc(OC)c(OC)c2)n1 11.3%
COc1cccc(-n2c(SCC(=O)N3CCCCC3)nc3c([nH]c4ccccc43)c2=O)c1 -3.56%
CC(=O)NC(Cc1ccccc1)C(=O)NC1CCN(C(=O)c2ccc([N+](=O)[O-])cc2)CC1 (configuration not stated) -3.72%
O=C(O)CCC(NC(=O)C(Cc1ccc2c(c1)OCO2)NC(=O)c1ccccc1)C(=O)O (configuration not stated) 46.2%
O=C(NC(Cc1ccccc1)C(=O)NC(Cc1ccccc1)C(=O)O)c1ccccc1 (stereo not drawn) (Bz-Phe-Phe-OH; configuration not given here) 45.6%
O=C(O)c1ccc(COc2ccccc2/C=C2/NC(=O)N(c3cccc(Cl)c3)C2=O)cc1 7.83%
O=C(O)c1ccc(-n2cccc2/C=C2/NC(=O)N(c3ccccc3)C2=O)cc1 11.3%
CCc1noc(C)c1C(=O)Nc1nc(-c2cc(C)ccc2C)c(C)s1 -3.18%
CC1=C(C)CC(C(=O)Nc2nc(-c3ccc(F)cc3)c(C)s2)C(C(=O)O)C1 (configuration not stated) 48.9%
